Laboratory results: PubChem BioAssay AID463173 (ICCB-Longwood Screening Facility, Harvard Medical School, 2010)
In all, about 52,000 compounds went through this assay and about 1,700 (3.3%) were called active. The full list was thinned out, with actives kept by preference. Values without a mark were called inactive. No stated cut-off is given here; in the data, active means survival mostly below about 52% (no sharp cut-off); inactive means mostly above about 56%.

tested on: Wild type; test: growth inhibition of S. aureus wild type versus tarO mutant, primary screen, teichoic acid synthesis inhibitors, RN4220, OD600 (AID 463173); conditions: S. aureus RN4220 wild type/DeltatarO growth, OD600, 18 h, active compounds read low, screened at 18.75 µg/mL (by protocol)

Row | SMILES | survival
1 | CSc1ccc(-c2nc3cc(C)ccn3c2Nc2ccc(C)cc2)cc1 | 87%
2 | O=C(Cc1ccccc1)NC1CC(=O)N(c2ccccc2)C1 (stereo not drawn) | 76%
3 | Cc1ccc(CN2C(=O)C(O)(CC(=O)c3ccc(C)cc3)c3ccccc32)cc1 (stereo not drawn) | 66%
4 | Cc1ccc(C(=O)CC2(O)C(=O)N(CCc3ccccc3)c3ccc(Br)cc32)cc1 (stereo not drawn) | 24%
5 | CCCN(C(=O)CCc1nc(-c2ccc(OC)cc2)no1)c1ccccc1F | 0% (active)
6 | CCN(C(=O)Cn1nc(Cc2cccnc2)c2ccccc2c1=O)c1cc(C)ccc1C | 83%
7 | CCn1c(=O)c2cc(C(=O)N(CC(C)C)CC(C)C)sc2c2ccccc21 | -1% (active)
8 | COc1ccc(OC)c(NC(=O)c2nc(S(=O)(=O)Cc3ccc(F)cc3)ncc2Cl)c1 | -3% (active)
9 | CCOC(=O)c1[nH]c2ccccc2c1N=CN(C)C | 104%
10 | Cc1cc(C)n(-c2nc3ccccc3nc2Nc2cccc(C(F)(F)F)c2)n1 | 86%
11 | CCc1nnc2c(N3CCN(c4cc(Cl)ccc4C)CC3)nc3ccccc3n12 | -6% (active)
12 | Cc1ccccc1OCC(=O)Nc1sc2c(c1C(=O)OC(C)C)CCCC2 | 69%
13 | Cc1ccc(CNC(=O)CN2N=C(c3ccc(C)cc3)CCC2=O)cc1 | 80%
14 | CCc1ccccc1N(CC)C(=O)c1cc2c(s1)-c1ccccc1OC2 | 9% (active)
15 | c1ccc(N2CCN(Cc3nnc(-c4ccc5c(c4)OCO5)o3)CC2)cc1 | 81%
16 | CC(=O)Nc1ccc(S(=O)(=O)N2CCC(C)CC2)cc1 | 112%
17 | Cc1ccc(C)c(N2CCN(c3nc4ccccc4c(=O)n3-c3ccc(Cl)cc3)CC2)c1 | 78%
18 | CCOC(=O)c1c(C)[nH]c(C)c1S(=O)(=O)N(C)CC(=O)Nc1cc(Cl)ccc1OC | 128%
19 | CCCc1cnc2c(c1SCC(=O)NCc1ccc(C)cc1)c(=O)n(C)c(=O)n2C | -6% (active)
20 | Cc1ccc2c(CC(=O)Nc3cccc(C(F)(F)F)c3)coc2c1 | 8% (active)
21 | Cc1ccc(N(O)C(=O)Nc2ccccc2)cc1 | 119%
22 | Cc1ccc(N(C(=O)c2cccc(C)c2)S(=O)(=O)c2ccc(Cl)cc2)cc1 | 65%
23 | Cc1ccc(C)c(CNC(=O)c2ccc3c(c2)nc2n3CCOC2)c1 | 63%
24 | CC(NC(=O)CN1C(=O)c2cccnc2Oc2ccc(Cl)cc21)c1ccccc1 (stereo not drawn) | 74%
25 | O=c1oc2ccccc2n1CCCOc1ccccc1Cl | 0% (active)
26 | COc1ccc(-c2cc(C(F)(F)F)nc(SCC(=O)NCc3ccc(Cl)cc3)n2)cc1 | 83%
27 | CCOC(=O)/C(C#N)=C(\O)c1ccccc1 | 104%

Row | SMILES | survival
28 | Cn1cnnc1SC1CCCCC1NS(=O)(=O)c1ccc(Cl)cc1 (stereo not drawn) | 103%
29 | O=C(Cn1c(SCc2ccc(F)cc2)nc2cccnc21)Nc1ccccc1F | 75%
30 | CCn1cc(C(=O)Nc2ccccc2)c(=O)c2ccc(C)nc21 | 111%
31 | CCOC(=O)c1[nH]c(C)c(CCC(=O)Nc2ccccc2OCC)c1C | 84%
32 | Cc1cccc(C(=O)Nc2nnc(S(=O)(=O)N(C)Cc3ccccc3)s2)c1 | 29%
33 | O=S(=O)(Nc1ccc(-c2ccc(N3CCCC3)nn2)cc1)c1ccc(C(F)(F)F)cc1 | 64%
34 | COc1cc(NC(=O)N2CCC(CN3CCc4ccccc4C3)CC2)cc(OC)c1 | 81%
35 | CC1=C(C#N)c2nc(N)c(C#N)c(C)c2/C1=C\c1cccnc1 | 83%
36 | Cc1cc(-c2ccc(C)c(S(=O)(=O)Nc3ccccn3)c2)on1 | 73%
37 | CC1=CC(C)C2C(=O)N(c3ccccc3)C(=O)C2C1 (stereo not drawn) | 111%
38 | O=C(NCc1ccc(Cl)cc1)C(=O)NCC(c1cccs1)S(=O)(=O)c1ccc(Cl)cc1 (stereo not drawn) | 58%
39 | CCOc1ccc(CNC(=O)c2ccc3c(c2)nc2n3CCOC2)cc1 | 57%
40 | COc1ccc(CCNC(=O)CSc2nc3ccccc3nc2Cc2ccc(Cl)cc2)cc1OC | 10% (active)
41 | Cc1ccc(CCNC(=O)c2sc3ncccc3c2-n2c(C)ccc2C)cc1 | 75%
42 | COC(=O)C1(c2ccccc2)NC(c2ccc(O)cc2)C2C(=O)N(c3ccc4c(c3)OCCO4)C(=O)C21 (stereo not drawn) | 106%
43 | O=C(NCCCN1CCCCC1)c1[nH]c2ccccc2c1Sc1ccc(Cl)cc1 | -1% (active)
44 | CC(C)c1ccc2oc(-c3ccc(NC(=O)c4cccc(Br)c4)cc3)nc2c1 | 70%
45 | CS(=O)(=O)NCC(c1ccco1)N1CCN(c2ccccc2)CC1 (stereo not drawn) | 83%
46 | COc1cc(C2CC(=O)N(Cc3cccc(F)c3)c3ccccc3S2)cc(OC)c1OC (stereo not drawn) | 83%
47 | CN(C)c1ccc(NC(=O)CSC2=Nc3ccccc3C3=NC(CC(=O)NCc4ccc5c(c4)OCO5)C(=O)N23)cc1 (stereo not drawn) | 124%
48 | Cc1ccc(C)c(Cn2c(=O)n(CCCCC(=O)NCc3ccc4c(c3)OCO4)c(=O)c3ccccc32)c1 | 110%
49 | CCOc1ccc2nc(N3CCCC(C(=O)Nc4ccc(OC)c(Cl)c4)C3)sc2c1 (stereo not drawn) | 89%
50 | COc1ccc(NC(=O)Cn2c(=O)n(CCCCCC(=O)NCc3ccc4c(c3)OCO4)c(=O)c3sccc32)cc1Cl | 89%
51 | CCOc1ccc(C(=O)Nc2ccc(-c3cc4ccccc4oc3=O)cc2)cc1Br | 75%
52 | Cc1ccc2[nH]cc(C(c3ccccc3)c3ccc(Cl)s3)c2c1 (stereo not drawn) | 18%
53 | Cc1ccc(CNC(=O)C2COc3ccccc3C2)cc1 (stereo not drawn) | 121%
